The values below come from PubChem BioAssay AID1851 (National Center for Advancing Translational Sciences (NCATS), 2009).

As usually defined, the AC50 is the concentration giving half of the maximal activity seen.

Molecules are shown by their SMILES. Values joined by “and” are separate entries in the source; they are usually repeats but may differ in a detail not shown here. Equal values may be shown once. In all, about 16,000 compounds went through this assay and about 4,000 (25%) were called active. Roughly 26% stayed inconclusive and do not appear here. These entries were drawn from the full list. Values without a mark were called inactive. Calls come from the whole dose curve; as a rule, active = well fitted curve in the direction sought with a large enough effect; inconclusive = small, poorly fitted or top-dose-only effect, or effect the other way; inactive = no such curve, though single readings can be large or run the other way.
% is set by controls: 0 for no effect and ±100 for the full control effect.

Cytochrome P450 2C9 (Homo sapiens), sequence (P11712 whole entry, looked up): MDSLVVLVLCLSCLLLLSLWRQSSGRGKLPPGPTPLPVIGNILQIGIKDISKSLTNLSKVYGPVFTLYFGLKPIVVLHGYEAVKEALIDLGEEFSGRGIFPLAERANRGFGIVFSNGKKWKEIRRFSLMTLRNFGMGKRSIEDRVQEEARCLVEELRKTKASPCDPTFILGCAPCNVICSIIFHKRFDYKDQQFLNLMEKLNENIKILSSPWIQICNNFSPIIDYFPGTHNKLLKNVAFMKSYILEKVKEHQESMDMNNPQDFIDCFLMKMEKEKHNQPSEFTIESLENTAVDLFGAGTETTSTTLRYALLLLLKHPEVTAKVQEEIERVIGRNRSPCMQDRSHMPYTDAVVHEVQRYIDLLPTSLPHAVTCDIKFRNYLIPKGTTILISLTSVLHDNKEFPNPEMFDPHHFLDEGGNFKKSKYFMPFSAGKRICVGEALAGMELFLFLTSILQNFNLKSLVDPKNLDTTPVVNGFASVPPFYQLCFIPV

The test concerns the target Cytochrome P450 2C9 (Homo sapiens) (UniProt P11712). The test can be described thus: Cytochrome panel assay with activity outcomes. Conditions: recombinant CYP, pro-luciferin dealkylation, luminescence, p450-cyp2c9; series mostly up to 57.1 µM; activity, negative = inhibition: at the top concentration.
As for `CNc1nc(-c2ccccc2C)nc2ccccc12`, the activity, negative = inhibition is 24.9% [at 2.29 µM].

For `O=C(c1cnccn1)N1CCC2(CC1)CCN(c1ncccn1)CC2`, the “activity, negative = inhibition” value was 4.53%.

In the case of `Cc1ccc(S(=O)(=O)NCc2cccc([N+](=O)[O-])c2)cc1`, the activity, negative = inhibition is 24.1% [at 11.4 µM].

For the molecule `CC(C)C[C@H](NC(=O)[C@@H]1O[C@H]1C(=O)O)C(=O)NCCCCN=C(N)N`, the “activity, negative = inhibition” value is 21.6%.

Regarding `Cc1ccc(S(=O)(=O)N/N=C/c2ccc(OC3CSC3)cc2)cc1`, the half-maximal activity concentration (AC50) is 1.41 µM (active).

Take `O=C1Nc2ccccc2C(O)(C(=O)NCc2ccc3c(c2)OCO3)N1c1ccc(Cl)c(Cl)c1` (stereo unspecified): the “activity, negative = inhibition” value is -27.3%.

In the case of `COC(=O)C/C=C\[C@@H](C)[C@@H](/C=N\O[C@@H](C)c1cn([C@H]2COC[C@H]2O)nn1)NS(=O)(=O)c1ccc(C)cc1`, the “activity, negative = inhibition” value was 16% [at 11.4 µM].

Consider `N#Cc1cccc(-c2nc(NCc3cccs3)c3ccccc3n2)c1`, for which the “activity, negative = inhibition” value is -13.5% [at 2.29 µM].

As for `COc1ccc(/C=C2\N=C(SC)N(C)C2=O)cc1`, the half-maximal activity concentration (AC50) was 25.1 µM (active).

As to `Cc1cc2c(nc1C)CCCN2CC(O)CN1CCCc2nc(C)c(C)cc21`, the activity, negative = inhibition is -10.8% [at 11.4 µM].

Regarding `O=C(Nc1nnc(SCc2ccc(Cl)cc2Cl)s1)C1COc2ccccc2O1` (stereo unspecified), the concentration at half-maximal activity (AC50) is 7.08 µM (active).

For the molecule `CCOC(=O)c1[nH]c2ccc(OC)cc2c1NC(=O)c1ccc2c(c1)OCO2`, the AC50 was 14.1 µM (active).

As for `O=C(CSc1nc2ccccc2s1)N1c2ccccc2Sc2ccccc21`, the AC50 is 1.12 µM (active).

Take `Cn1cnc([N+](=O)[O-])c1SCC(=O)O`: the activity, negative = inhibition was 4.52% [at 11.4 µM].

For `CC(=O)Nc1ccc(S(=O)(=O)N2CCC(N(C)CCC(C)C)CC2)cc1`, the “activity, negative = inhibition” value is -20.5%.

Take `CCOc1ccc(OCCOc2ncnc3ccccc23)cc1`: the AC50 is 17.8 µM (active).

Consider `COC(=O)c1ccccc1Oc1c(F)c(F)nc(N2CCOCC2)c1F`, for which the AC50 is 15.8 µM (active).

Regarding `CC(C)C12CN3CC(C(C)C)(CN(C1)C3c1ccco1)C2=O` (stereo unspecified), the “activity, negative = inhibition” value was -18.4%.

`CCOc1ccc(C2=[N+]([O-])C(C)(C)N(O)C2(C)C)cc1`: the “activity, negative = inhibition” value was -2.98%.

`COC(=O)C1(CC(C)C)C=C2C(=C(c3ccccc3)C(=O)C2C)CN1` (stereo unspecified): the half-maximal activity concentration (AC50) is 10 µM (active).

With `CO[C@@H]1COC(=O)C/C=C\[C@H](C)[C@@H](NS(=O)(=O)c2ccc(C)cc2)COC(=O)C/C=C\[C@@H]1C`, the activity, negative = inhibition was -12.8% [at 11.4 µM] and 11% [at 11.4 µM].

As to `CCOc1cc(-c2noc(N)c2C#N)cc(OCC)c1OCC`, the AC50 was 7.94 µM (active).

As for `O=C(NC12CC3CC(CC(C3)C1)C2)c1ccc(COc2ccc(Cl)cc2[N+](=O)[O-])o1`, the AC50 is 7.94 µM (active).

In the case of `Cc1ccc(NC(=O)NNC(=O)C2CC(c3cccnc3)=NO2)cc1` (stereo unspecified), the “activity, negative = inhibition” value is -11.6%.

Take `CC(C)C(NC(=O)C1CCCCC1)C(=O)NC1CCN(Cc2ccccc2)CC1` (stereo unspecified): the “activity, negative = inhibition” value was 7.86%.

Regarding `CC(=O)NN1C(=O)c2ccc(Oc3ccc([N+](=O)[O-])cc3)cc2C1=O`, the “activity, negative = inhibition” value is -23.4%.

Turning to `C#C[C@]1(O)CC[C@@H]2[C@H]3CCc4cc(OC)ccc4[C@@H]3CC[C@@]21C`, the activity, negative = inhibition is -27.5% [at 25.6 µM].

For `COc1cccc(-c2ccc3ncnc(NC4CC4)c3c2)c1`, the activity, negative = inhibition is -17.4% [at 2.29 µM].

On to `CN(C)c1ccc(NC(=O)CSc2nc(N)c(C(=O)Nc3ccc(N(C)C)cc3)s2)cc1`, for which the half-maximal activity concentration (AC50) is 2.82 µM (active).

On to `Cn1ncc(Cl)c1C(=O)Nc1cccnc1`, for which the “activity, negative = inhibition” value was -33.2%.

As to `CCOC(=O)CC(NC(=O)c1cccs1)c1ccc(OCC)cc1` (stereo unspecified), the AC50 is 3.55 µM (active).

In the case of `Cc1n[nH]c(=S)n1/N=C/c1ccc(Br)o1`, the “activity, negative = inhibition” value is -10.7%.

On to `CNCCC=C1c2ccccc2C=Cc2ccccc21`, for which the activity, negative = inhibition was 15.2% [at 25.6 µM].

In the case of `CC[N+](CC)(CC(=O)Nc1c(C)cccc1C)Cc1ccccc1`, the activity, negative = inhibition is -17.2% [at 25.6 µM].

On to `O=C1C2=CC[C@@H]3C(=O)N(c4ccc(F)cc4F)C(=O)[C@H]3[C@H]2[C@H](O)[C@H]2O[C@H]12`, for which the activity, negative = inhibition was 4.69% [at 11.4 µM].

As to `COC(=O)Cn1cnc(=O)c(C#N)c1/C=C/N(C)C`, the AC50 result was “inactive”.

For the molecule `O=C(C[C@@H]1C=Cc2ccccc2N1C(=O)c1ccccc1)c1ccccc1`, the AC50 was 2.51 µM (active).

Consider `CC(=O)N1CCC2(CCCN(c3cccc(-c4ccccc4)c3)C2)CC1`, for which the concentration at half-maximal activity (AC50) was 12.6 µM (active).

With `Cc1ccc(S(=O)(=O)N2CCN(C(=O)CN3CCN(C)CC3)C2)cc1`, the “activity, negative = inhibition” value is -13.7%.

In the case of `Cc1[nH]nc(N2CCCCCC2)c1[N+](=O)[O-]`, the AC50 is 17.8 µM (active).

As for `CCCNC(=O)c1cc2c(C(F)(F)F)nn(C)c2s1`, the “activity, negative = inhibition” value was -27.8%.

On to `CC(C)CNC(=S)N1CCN(C)CC1`, for which the “activity, negative = inhibition” value was -15.7%.

In the case of `CN(C)CCNC(=O)Cn1nc(-c2ccc(Cl)cc2)ccc1=O`, the “activity, negative = inhibition” value was 20.5%.

For the molecule `Cn1c(N)c(N=Nc2ccc(S(N)(=O)=O)cc2)c(=O)n(C)c1=O`, the “activity, negative = inhibition” value is 5.29% [at 11.4 µM].

For `Cc1ccc(S(=O)(=O)Oc2ccc(C3C4=C(CCCC4=O)OC4=C3C(=O)CCC4)cc2)cc1`, the concentration at half-maximal activity (AC50) is 3.98 µM (active).

As to `Cc1ccccc1-n1nc2c(c1NC(=O)c1ccc(S(=O)(=O)N(C)C)cc1)CSC2`, the AC50 is 2.82 µM (active).
